# High-throughput results: PubChem, National Center for Advancing Translational Sciences (NCATS)
# Compounds with a hit are over-represented: about 1.3% of the library has one in this group of screens.
# RXFP1 antag = qHTS Assay for Antagonists of the Relaxin Receptor RXFP1; Relaxin receptor 1 (Homo sapiens), Q9HBX9; HEK293-RXFP1, relaxin-stimulated cAMP HTRF, 30 min; active compounds read low; activity change, negative = inhibition, % at 57.5 µM; hit rate 0.59% among 350,000; AID 1259400, 2018;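 active = activity change of -60% or lower, but not beyond a set lower limit; inconclusive = change between -60% and -40%, or beyond the set limit; inactive = change above -40%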; note: % is set by controls: 0 for no effect and ±100 for the full control effect
# Target sequence (Q9HBX9 whole entry, looked up): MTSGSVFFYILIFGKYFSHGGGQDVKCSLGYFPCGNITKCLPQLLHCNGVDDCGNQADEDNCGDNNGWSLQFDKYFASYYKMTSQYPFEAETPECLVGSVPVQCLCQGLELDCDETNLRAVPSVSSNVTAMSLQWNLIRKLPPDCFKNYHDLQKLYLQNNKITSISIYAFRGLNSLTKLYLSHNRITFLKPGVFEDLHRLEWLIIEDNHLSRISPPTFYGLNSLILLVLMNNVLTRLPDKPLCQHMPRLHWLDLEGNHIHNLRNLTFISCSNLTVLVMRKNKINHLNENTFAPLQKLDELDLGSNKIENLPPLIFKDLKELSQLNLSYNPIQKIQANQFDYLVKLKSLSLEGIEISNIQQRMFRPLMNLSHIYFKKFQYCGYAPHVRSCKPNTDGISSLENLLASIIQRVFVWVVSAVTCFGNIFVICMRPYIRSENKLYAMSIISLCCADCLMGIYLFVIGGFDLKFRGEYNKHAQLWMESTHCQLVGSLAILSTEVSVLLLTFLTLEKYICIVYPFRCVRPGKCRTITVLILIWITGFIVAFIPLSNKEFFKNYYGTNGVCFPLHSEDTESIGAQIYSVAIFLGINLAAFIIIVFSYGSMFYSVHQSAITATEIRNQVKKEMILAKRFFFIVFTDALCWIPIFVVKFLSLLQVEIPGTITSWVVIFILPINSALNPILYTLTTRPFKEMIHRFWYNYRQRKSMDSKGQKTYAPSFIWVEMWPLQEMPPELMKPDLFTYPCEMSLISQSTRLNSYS
# pAkt inh = HTS Assay for Inhibitors of Akt Phophorylation: Primary Screen; Neuro2A IGF-stimulated pAkt S473 HTRF, 20 min; active compounds read low; AID 651550, 2012; hit rate 0.32% among 360,000; activity change, % for hits at 50 µM; in the data active = activity change below about -80%; inconclusive = mostly about -51% to -80%; note: % is set by controls: 0 for no effect and ±100 for the full control effect
#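 Single-point screen (50 µM final compound) in Neuro2A cells stimulated 20 min with 6 nM IGF at 37 deg C. After lysis, Ser473-phosphorylated Akt read by HTRF (ex 330 nm, em 615/665 nm) as the 665/615 ratio.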
# RXFP1 agonist = qHTS Assay for Agonists of the Relaxin Receptor RXFP1; HEK293T-RXFP1 cAMP TR-FRET, 30 min; response scale: percent of porcine relaxin response, buffer zero; Potency, µM (titrated, usually from 57.5 µM), for the others: at the top dose activation, most hits filed as activators; hit rate 0.3% among 370,000; AID 2676, 2010; active = well fitted activation curve with a large enough effect; inconclusive = small, poorly fitted or top-dose-only effect; note: potency is the fitted concentration of half-maximal effect; % is set by controls: 0 for no effect and ±100 for the full control effect; nearly all actives have a fitted effect of over 60% in size
#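 cAMP rise read by TR-FRET after 30 min, 37C compound exposure (up to 58 uM) in RXFP1-transfected HEK293 cells with Ro 20174 present. EC50 from Hill-equation fits, with 29 nM porcine relaxin as 100% and buffer as basal.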
# gsp ag = qHTS for Agonist of gsp, the Etiologic Mutation Responsible for Fibrous Dysplasia/McCune-Albright Syndrome: qHTS; Potency, µM (titrated, usually from 76.9 µM), without a hit: at the highest dose activation (cAMP increase), usual class: activators; gsp mutant cells, cAMP HTRF, 30 min; hit rate 0.13% among 340,000; active = well fitted activation curve with a large enough effect; inconclusive = small, poorly fitted or top-dose-only effect, or another doubt; inactive = no such curve, though single readings can be large or run the other way; cell line not stated here;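 note: phosphodiesterase inhibitor Ro 20-1724 added with compounds to block cAMP breakdown; potency is the fitted concentration of half-maximal effect; nearly all actives have a fitted effect of over 60% in size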
#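 Cells stably selected in G418 were plated at 2000/well, grown 16-24 hr, then given compounds in DMSO with the PDE inhibitor […] (300 uM solution added) for 30 min at 37C; cAMP was read by HTRF.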
# TSHR antag = Antagonists of the Thyroid Stimulating Hormone Receptor: HTS campaign; Thyrotropin receptor (Homo sapiens), P16473; TSHR-expressing cells, TSH-stimulated cAMP HTRF, 2 h; active compounds read low; activity change, negative = inhibition, % at 11.5 µM; hit rate 0.2% among 330,000; AID 504810, 2011;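 active = activity change below a set negative limit, meaning inhibition stronger than a set level, cut at about -70% in these data; inconclusive = activity change between two set negative limits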; note: % is set by controls: 0 for no effect and ±100 for the full control effect
#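 Cell-based HTRF cAMP assay; TSHR cells + compound, TSH EC80 (4nM final), 2 h, 37 deg C. Lysis with anti-cAMP cryptate and cAMP-d2, 30 min RT, read 665/620 nm.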
# gsp antagonist = qHTS for Antagonists of gsp, the Etiologic Mutation Responsible for Fibrous Dysplasia/McCune-Albright Syndrome: qHTS | Potency, µM (titrated, usually from 76.9 µM), inactives show top-dose activity change, negative = inhibition, actives largely listed as inhibitors | AID 624288, 2012 | gsp-mutant cells, cAMP HTRF, 30 min | hit rate 0.4% among 340,000; calls by dose curve; cell line not stated here;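 note: intracellular cAMP measured with PDE inhibitor Ro 20-1724 present during compound exposure; potency is the fitted concentration of half-maximal effect; % is set by controls: 0 for no effect and ±100 for the full control effect; nearly all actives have a fitted effect of over 65% in size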
#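 Cells, 2000/well, grown 16–24 h in DMEM 10% FBS with 0.5 mg/ml G418, then compounds plus […] (300 uM addition stock), 30 min at 37C. cAMP read by HTRF (cAMP-d2 and anti-cAMP antibody-K in lysis buffer) after 30 min RT.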
# The depositor's hits bear a star; i = inactive; ? = inconclusive; · = no result given; [ ] = another dose, or the depositor's remark.
SMILES,RXFP1 antag,pAkt inh,RXFP1 agonist,gsp ag,TSHR antag,gsp antagonist
COc1cc(NC(=O)C2CC(c3cccc(Br)c3)=NO2)cc(OC)c1OC (stereo unspecified),-19,i,0%,-3%[15.4 µM],-35,-21%
C[C@H]1CN([C@@H](C)CO)C(=O)c2cc(Br)cnc2O[C@H]1CN(C)C(=O)c1cnccn1,12,i,·,11µM*,·,·
COc1ccc(NC(=O)c2cc(-c3ccc(OC)c(OC)c3)on2)cc1OC,1,-88%*,-1%,-8%,3,7%
O=C(Nc1cccc(S(=O)(=O)C(F)F)c1)c1ccc(Cl)c(S(=O)(=O)N2CCOCC2)c1,-26,i,1%,11%,-28,28µM*
O=P(CCCCCCCCCP(=O)(c1ccccc1)c1ccccc1)(c1ccccc1)c1ccccc1,-72*,i,0%,-26%,11,40µM*
O=C(COc1ccccc1)Nc1nc(-c2ccc(S(=O)(=O)N3CCOCC3)cc2)cs1,11,i,2%,8%,1,-3%
O=C(Cn1[nH]c(=O)c2ccccc2c1=O)OCC(=O)c1ccc(Br)cc1,-76*,i,1%,-10%[15.4 µM],17,-15%
CCCCCOC(=O)C(C)Sc1n[nH]c(=O)[nH]c1=O (stereo unspecified),-6,i,0%,-4%,-1,-19%
N#Cc1ccc(-c2ccc(OCC(O)Cn3nnc4ccccc43)cc2)cc1 (stereo unspecified),-5,i,0%,-5%,-35,32µM*
COc1cccc2sc(N(CCN(C)C)C(=O)c3ccc4c(c3)CCCC4)nc12,-69*,i,1%,12%[15.4 µM],-5,-5%
Cc1[nH]n(-c2ccc([N+](=O)[O-])cc2)c(=O)c1C=NCCN1CCN(C(=O)C(C)C)CC1,8,i,25µM*,?,34,-1%
O=C(NCc1cc([N+](=O)[O-])ccc1O)c1cc(-c2ccncc2)nc2ccccc12,?,i,1%,?,-34,40µM*
COc1ccc(NC(=O)CSc2nc(-c3ccc(F)cc3)c3cccc(C)c3n2)cc1,0,·,-2%,·,·,·
CCN(CC(=O)Nc1ccc(OC)cc1)C(=O)c1oc2c(Cl)cccc2c1C,-100*,i,0%,3%[15.4 µM],-3,-18%
CC(Cc1ccccc1)Nc1ncnc2c1ncn2C1OC(CO)C(O)C1O (stereo unspecified),·,i,·,·,·,-1%
Cc1ccc(Sc2c([N+](=O)[O-])c(=O)n(C)c3ccccc23)cc1,-18,i,4%,7%,-73*,?
COC(=O)c1ccc(NC(=O)c2ccc3c(c2)C(=O)N(Cc2cccnc2)C3=O)cc1,-1,i,0%,1%,-19,40µM*
N#Cc1c(N2CCSCC2)nsc1-c1ccccc1Cl,3,i,?,16µM*,-1,-8%
CN1CCN(c2nnc(-c3cccs3)c3ccccc23)CC1,-2,i,2%,-9%[15.4 µM],-13,1%
CSC1=C(C#N)C(c2ccc3c(c2)OCO3)C2=C(CCCC2=O)N1 (stereo unspecified),-6,i,0%,2%,-1,-16%
CCOC(=O)c1[nH]c2ccccc2c1NC(=O)c1ccc(C)c(C)c1,·,·,0%,·,·,·
CCOC(=O)C1(CCOc2ccccc2)CCN(Cc2cc(OC)ccc2OC)CC1,-29,i,-1%,29%,-2,6%
O=C(CSc1oc(-c2ccco2)nc1S(=O)(=O)c1ccc(F)cc1)NCC1CCCO1 (stereo unspecified),-2,i,1%,-44%,21,-5%
CC(C)Oc1ccc(C(CCN)C2CCCCC2)cc1 (stereo unspecified),-75*,i,0%,0%,-3,13%
Cc1cc(OC(=O)c2ccccc2Cl)cc(=O)n1C,-21,i,2%,-18%,0,40µM*
SMILES,RXFP1 antag,pAkt inh,RXFP1 agonist,gsp ag,TSHR antag,gsp antagonist
CCN(C(=O)C(NS(=O)(=O)c1cccc2nsnc12)c1ccccc1)c1ccccc1 (stereo unspecified),-1,·,-3%,·,·,·
CC1CCCC(C)N1C(=O)CSCc1ccc(Cl)cc1 (stereo unspecified),39,i,0%,-43%,1,35µM*
COc1cccc(-c2nc3ccccc3c(=O)o2)c1,-14,i,1%,-6%,-13,?
CC1(C)Cc2c(sc3c2c(=N)n(Cc2ccco2)c(=O)n3CC(=O)Nc2cccc(Cl)c2)CO1,-13,-122%*,-1%,-10%,11,-10%[15.4 µM]
CN1CCN(Cc2c(O)ccc3c(=O)c(Oc4ccccc4Cl)c(C(F)(F)F)oc23)CC1,-31,i,2%,-42%,-6,-9%
O=C(NCc1ccco1)C1CCCN(c2ncnc3c2nc2n3CCCCC2)C1 (stereo unspecified),4,i,4%,?,-16,-5%
CCOC(=O)c1cc(-c2ccccc2)n(-c2cccc(C(=O)NC(C)(C)C)c2)c1C,-21,·,0%,·,·,·
CCCOC(=O)NC(CC)COC(=O)Nc1cccc(C)c1C (stereo unspecified),-14,-116%*,0%,-7%,-11,-3%
CCc1ccccc1N(CC)C(=O)CCc1nc(-c2ccc(C)cc2)no1,-10,-116%*,1%,?,-32,?
CC1=NN(c2ccccc2)C(=O)C1C=Nc1ccc(N(C)C)cc1 (stereo unspecified),-69*,i,-7%,-5%[15.4 µM],?,?
CC(C)NC(=O)c1cc2cc(Br)ccc2oc1=O,6,i,-3%,-22%,19,-7%
COc1cccc(-c2nnc(SCCC(=O)O)n2C)c1,-10,i,0%,1%,3,9%
CC1CN(c2ncc(/C=N/NC(=O)c3ccccc3O)s2)CC(C)O1 (stereo unspecified),-73*,i,-1%,2%[15.4 µM],-8,?
CCN(C(=O)COC(=O)c1cc(-c2cccs2)nc2ccccc12)C1CCS(=O)(=O)C1 (stereo unspecified),24,i,4%,?,5,-23%
Cc1c(C(=O)Nc2ccc(F)cc2)c2ccccn2c1CCc1ccncc1,-16,i,0%,2%[15.4 µM],53,11µM*
CC(C)Cn1cc(F)c(=O)n(CC(C)C)c1=O,-35,i,0%,-7%[15.4 µM],-3,12%
Cc1cccc(Nc2nc(N)c([N+](=O)[O-])c(N3CCC(C)CC3)n2)c1,-69*,i,1%,28%[15.4 µM],0,-8%
Cc1ccc(C)n1N1C(=O)/C(=C\c2ccc(Cl)cc2)SC1=S,-35,i,0%,10%,-8,?
